Here are results for 59 molecules from ChEMBL document CHEMBL3988442, “University of Dundee, Small-Polar-MMV Screening Library” (2021).

The whole screen tested about 69,000 compounds, of which about 420 (0.61%) showed an effect of 50% or more. The full list was thinned out, with strong results kept by preference.

This test deals with T1, Histidine--tRNA ligase (Leishmania infantum) (UniProt A4I591).
T1 sequence (whole entry): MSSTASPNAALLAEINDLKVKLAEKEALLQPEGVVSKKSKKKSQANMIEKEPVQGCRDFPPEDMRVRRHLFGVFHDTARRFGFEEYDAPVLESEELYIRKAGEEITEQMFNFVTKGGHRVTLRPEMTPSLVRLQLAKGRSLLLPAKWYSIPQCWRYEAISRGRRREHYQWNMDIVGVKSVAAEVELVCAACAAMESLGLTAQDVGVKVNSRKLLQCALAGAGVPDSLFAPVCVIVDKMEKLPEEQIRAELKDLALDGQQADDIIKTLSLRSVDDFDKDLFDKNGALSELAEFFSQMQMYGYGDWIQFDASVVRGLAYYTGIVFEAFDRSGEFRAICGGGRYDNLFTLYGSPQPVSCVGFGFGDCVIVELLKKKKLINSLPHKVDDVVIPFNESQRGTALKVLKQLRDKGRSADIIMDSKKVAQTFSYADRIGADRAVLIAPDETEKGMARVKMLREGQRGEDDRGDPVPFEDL
Nature of the test: Leishmania infantum Histidine tRNA synthetase (LdHisRS). The format is functional. Further details: scale not given: in the data most compounds retested in dose-response had high values. The settings on record: 30 µM.
As to `Cc1nc(N)cc(N2CCCC(COc3cccc(F)c3)C2)n1` (centres undefined), the Percent Effect was 24.1%.

As to `O=C1NCCO[C@H]2CN(C(=O)Cc3ccco3)CC[C@@H]12`, the Percent Effect came to 18%. Under `CN(Cc1ccsc1)C(=O)Nc1ccc(=O)n(C)c1` stands 123%; under `NCC(c1ccc(Cl)cc1)N1CCc2sccc2C1` (centres undefined), 13.7%; under `COc1cccc(C2CC(=O)Nc3nc(N4CCOCC4)sc32)c1OC` (centres undefined), 111%. In the case of `CN(C)S(=O)(=O)N1CC[C@]2(O)CCN(CCc3cccc(F)c3)C[C@@H]2C1` it was 43.4%; in that of `Cc1ccc(N2CC3(CCN(c4nccs4)C3)C2)nn1`, 9.52%; in that of `CC1=C(C#N)C(=O)NC(=O)/C1=C\c1c(C)nn(-c2ccc(Cl)cc2)c1O`, 51.5%. In the case of `Cc1cn2nc(N(C)C3CCCN(c4cccnn4)C3)sc2n1` (centres undefined) it was 65.5%; in that of `CCSc1ccc(NC(=O)N2CCCC2c2ccncc2)cn1` (centres undefined), 1.65%. With `Cc1ccc(-n2cc(CN3CCN(C)[C@@H]4CS(=O)(=O)C[C@@H]43)cn2)cc1`, the Percent Effect is 11.4%. Under `NCc1ccnc(Oc2ccc(F)cc2)c1` stands 30.1%.

In the case of `c1csc(N2[C@H](Cn3cncn3)C[C@@H]3CNCC[C@@H]32)n1`, the Percent Effect came to -6.84%.

As to `O=C(c1ccc(S(=O)(=O)NC2CCC2)cc1)N1CC[C@H]2CNC[C@H]21`, the Percent Effect was found to be -8.06%.

For the molecule `Cc1oncc1C(=O)N[C@@H]1CN(Cc2ccco2)C[C@@H]2CCCO[C@@H]21`, the Percent Effect worked out at 4.54%. Take `Cc1ccc(-c2noc(CN3CCc4nn(C)c(=O)cc4C3)n2)cc1`: the Percent Effect was determined as 70.7%.

Regarding `O=C(c1ccco1)N1CC[C@@H]2O[C@@H](COCCN3CCCC3)CC[C@@H]21`, the Percent Effect came to 4.59%. Under `CN(CCOc1ccccc1)C(=O)Nc1cccn(C)c1=O` stands 112%. Under `Cc1ccc(N2CC[C@H]3C[C@H](C(=O)NCc4ccco4)O[C@H]3C2)nn1` stands 18.1%; under `COC[C@]12COC[C@H]1CN(Cc1cc(OC)cc(OC)c1)C2`, 4.51%; under `OC[C@H]1CC[C@]2(CC1)CN(Cc1ccsc1)Cc1ccccc1O2`, 16.5%. In the case of `c1cnnc(N2CCCC(NCc3nc(-c4ccco4)no3)C2)c1` (centres undefined) it was 0.926%. For `COCc1nc2cc(NCc3ccc(C)o3)ccc2o1`, the Percent Effect came to 102%. Under `Cc1noc(C)c1CNc1c(N2CCCC2)cccc1N1CCCC1` stands 84%. In the case of `c1ccc(-n2cc(CNCC3CCCN3c3cccnn3)nn2)cc1` (centres undefined) it was 6.14%.

On to `Cc1noc(C)c1CN1C[C@@H]2CC[C@H](C1)N(Cc1cc(F)cc(F)c1)C2`, for which the Percent Effect is 24.7%. With `NC(=O)C1=NC2=NS(=O)(=O)c3ccccc3N2N1Cc1ccccc1Cl`, the Percent Effect came to 37.1%. Under `CS(=O)(=O)N1C[C@@H]2COC[C@]2(COCC(=O)N2CCCC2)C1` stands 2.73%; under `N#Cc1ccc(CNCC2(c3ccccc3)CCOCC2)cc1`, 42.9%.

In the case of `COC1CCN(C(=O)Cn2cccc(C(F)(F)F)c2=O)C1` (centres undefined), the Percent Effect was 18.8%. `O=C(Nc1cccnc1)C1=Cc2ccccc2OC1`: the Percent Effect stood at 25%. Under `CC(NC(=O)c1coc(COc2cccc(F)c2)n1)c1nnc(N)s1` (centres undefined) stands 54%.

As to `COc1cccc(CNc2nc(C)cc(C)n2)c1OC`, the Percent Effect was determined as 21.9%. `CCOCC(O)CNc1cncc(Br)c1` (centres undefined): the Percent Effect was 46.6%. For `CC(C)(C)NC[C@@H]1CCC[C@@H]2CN(Cc3csnn3)C[C@@H]21`, the Percent Effect was 17.1%.

Consider `C[C@@H]1C[C@H]2CN(C(=O)c3ccncn3)C[C@H]2O1`, for which the Percent Effect worked out at -2.56%. In the case of `O=C1NCCN1C1CCCN(Cc2coc(-c3ccc(F)cc3)n2)C1` (centres undefined), the Percent Effect came out at 24.6%.

For the molecule `CCn1ncc(CN2C[C@@H]3CCCN3C[C@H]2CCSC)c1C`, the Percent Effect was -58%. In the case of `CS(=O)(=O)N1C[C@H]2CCCN(Cc3cccs3)[C@H]2C1` it was 5.26%. As for `Cc1ccc(C(F)(F)F)cc1NCC(=O)Nc1c(C)nn(C)c1C`, the Percent Effect stood at 17.8%. Under `CCC(CC)C(=O)Nc1ccc2oc(=O)n(CCN(C)C)c2c1` stands 15.2%; under `Cc1ccccc1CC(C)(C)NC(=O)CCOc1cccc(C(N)=O)c1`, 1.3%; under `Cc1cc(CN2CCc3nn(C)c(=O)cc3C2)no1`, 45.5%. Under `CC(=O)N1CCN(c2ccccc2CNc2cncc(C)c2)CC1` stands 11%; under `CCN(Cc1nc2c(cnn2C)c(=O)[nH]1)Cc1ccco1`, 15.7%. On to `Cc1nc(CO[C@H]2CN(C(=O)c3cnoc3C)[C@@H]3COC[C@H]23)cs1`, for which the Percent Effect came to 10%. On to `Cn1c(NCCN2CCCCCC2)c(C#N)c(=O)n(C)c1=O`, for which the Percent Effect was determined as 24.7%. Regarding `COc1cncc(-n2nc(C)c(CC(C)=O)c2C)c1`, the Percent Effect stood at 34.2%. On to `Clc1cc(NCc2ncc[nH]2)nc2[nH]ccc12`, for which the Percent Effect stood at 10.8%. Under `CCc1cc(C(C)Nc2nc(-c3cccnc3)nc3c2CNC3)on1` (centres undefined) stands 17.1%. Under `Cc1ccc(C(=O)N2CCO[C@H]3[C@H](OCCN(C)C)CC[C@@H]32)cn1` stands 9.72%. In the case of `Cc1nonc1CN(C)c1nc(-c2cccnc2)nc2c1CCNC2` it was 67.5%.

`COc1ncc(C)cc1NC(=O)COCC(F)(F)F`: the Percent Effect worked out at 77.8%. In the case of `COc1cccn(CC(=O)N2CCCC3(CCCCC3)C2)c1=O` it was 110%; in that of `FC1(F)CCN(Cc2ccncc2)CC12CCN(c1cccnc1)C2` (centres undefined), 19.1%; in that of `COc1ccc(-n2cc(CNC(=O)c3cc[nH]n3)nn2)cc1`, 31.2%.

Regarding `NC(=O)Cn1cc(NC(=O)N2CCC(c3ccccc3)CC2)cn1`, the Percent Effect worked out at 16.5%.

In the case of `Cc1ccc(CN2CC[C@@H]3[C@@H](CO[C@H]3CN(C)C)C2)o1`, the Percent Effect was 10%. For `Cc1cccc(CN2C(=O)CO[C@@H]3CN(Cc4nccn4C)C[C@H]32)c1`, the Percent Effect is 17.3%.
